# From article PMC5540273 (PLoS ONE, 2017)
# Read-outs that look alike come from different tables or passages of the source.
# What was measured:
# Details in all cases: n = 1
# [1] = system: PIM1
# [2] = system: PIM2
# [3] = system: PIM3
# [4] = system: PIP5K1A
# [5] = system: PIP5K1C
# [6] = system: PIP5K2B
# [7] = system: T1, PIP5K2C
# T1 construct: gene PIP4K2C
# [8] = system: T2, PKAC-alpha
# T2 construct: gene PRKACA
# [9] = system: T3, PKAC-beta
# T3 construct: gene PRKACB
# [10] = system: PKMYT1
# [11] = system: PKN1
# [12] = system: PKN2
# [13] = system: PLK1
# [14] = system: PLK2
# [15] = system: PLK3
# [16] = system: PLK4
# [17] = system: PRKCD
# [18] = system: PRKCE
# [19] = system: PRKCH
# [20] = system: PRKCI
# [21] = concentration: 1 μM, replicates: in singlicate
# 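Also: KINOMEscan kinase panel screen.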
smiles,measurement,setting,value
CC(=O)Nc1nc2cnc(Nc3cc(NC(=O)c4cccc(CCC#N)c4)ccc3C)nc2s1,%Inh,[1]; [21],5%
same,%Inh,[2]; [21],19%
same,%Inh,[3]; [21],9%
same,%Inh,[4]; [21],13%
same,%Inh,[5]; [21],0%
same,%Inh,[6]; [21],45%
same,%Inh,[7]; [21],4%
same,%Inh,[8]; [21],15%
same,%Inh,[9]; [21],0%
same,%Inh,[10]; [21],0%
same,%Inh,[11]; [21],12%
same,%Inh,[12]; [21],0%
same,%Inh,[13]; [21],0%
same,%Inh,[14]; [21],8%
same,%Inh,[15]; [21],14%
same,%Inh,[16]; [21],9%
same,%Inh,[17]; [21],8%
same,%Inh,[18]; [21],0%
same,%Inh,[19]; [21],0%
same,%Inh,[20]; [21],32%
Cc1ccc(NC(=O)Nc2cccc(C(F)(F)F)c2)cc1 [GSK955403],%Inh,[1]; 1 µM,5%
same,%Inh,[2]; 1 µM,15%
same,%Inh,[3]; 1 µM,21%
same,%Inh,[4]; 1 µM,0%
same,%Inh,[5]; 1 µM,0%
same,%Inh,[6]; 1 µM,0%
same,%Inh,[7]; 1 µM,0%
same,%Inh,[8]; 1 µM,14%
same,%Inh,[9]; 1 µM,14%
same,%Inh,[10]; 1 µM,0%
same,%Inh,[11]; 1 µM,16%
same,%Inh,[12]; 1 µM,0%
same,%Inh,[13]; 1 µM,0%
same,%Inh,[14]; 1 µM,0%
same,%Inh,[15]; 1 µM,0%
same,%Inh,[16]; 1 µM,9%
same,%Inh,[17]; 1 µM,8%
same,%Inh,[18]; 1 µM,0%
same,%Inh,[19]; 1 µM,0%
same,%Inh,[20]; 1 µM,11%
O=C(O)COc1ncnc2cc(-c3ccc4[nH]ncc4c3)sc12,%Inh,[1]; [21],0%
same,%Inh,[2]; [21],0%
same,%Inh,[3]; [21],7%
same,%Inh,[4]; [21],0%
same,%Inh,[5]; [21],0%
same,%Inh,[6]; [21],17%
same,%Inh,[7]; [21],0%
same,%Inh,[8]; [21],0%
same,%Inh,[9]; [21],4%
same,%Inh,[10]; [21],0%
same,%Inh,[11]; [21],30%
same,%Inh,[12]; [21],19%
same,%Inh,[13]; [21],2%
same,%Inh,[14]; [21],18%
same,%Inh,[15]; [21],12%
same,%Inh,[16]; [21],15%
same,%Inh,[17]; [21],19%
same,%Inh,[18]; [21],10%
same,%Inh,[19]; [21],0%
same,%Inh,[20]; [21],3%
COc1ccc(C2=C(Nc3cccc(C(=O)O)c3)C(=O)NC2=O)cc1 [SB-390765],%Inh,[1]; [21],5%
same,%Inh,[2]; [21],6%
same,%Inh,[3]; [21],11%
same,%Inh,[4]; [21],13%
same,%Inh,[5]; [21],4%
same,%Inh,[6]; [21],16%
same,%Inh,[7]; [21],0%
same,%Inh,[8]; [21],12%
same,%Inh,[9]; [21],25%
same,%Inh,[10]; [21],0%
same,%Inh,[11]; [21],18%
same,%Inh,[12]; [21],7%
same,%Inh,[13]; [21],21%
same,%Inh,[14]; [21],48%
same,%Inh,[15]; [21],21%
same,%Inh,[16]; [21],2%
same,%Inh,[17]; [21],5%
same,%Inh,[18]; [21],25%
same,%Inh,[19]; [21],4%
same,%Inh,[20]; [21],47%
